Data published in PubChem BioAssay AID1159580 (chemical genetic matrix, 2015).
The whole screen tested about 5,500 compounds, of which about 2,000 (36%) were called active. Another 18% or so got no clear call; they are omitted. Cut-off read from the data, not from the text of the source: active = normalized growth mostly below about 0.91 (no sharp cut-off); inconclusive = no clear call, values can overlap the other calls; inactive = mostly above about 0.92. The list shows a part of the results.

Assay: chemical genetic growth profiling, strain panel (AID 1159580);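 note: tested at 20 µM; growth read once vehicle control cultures reached saturation at 30 °C; 1 = growth at the plate median or of vehicle wells; lower values mean less growth of the strain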
Settings: growth OD

Measured: normalized growth

COC1=CC(=O)C[C@@H](C)[C@]12Oc1c(Cl)c(OC)cc(OC)c1C2=O
inactive: S. cerevisiae deletion strains, locus YJR075W, strain HOC1, hits give low values 1.03 | S. cerevisiae deletion strains, locus YKL009W, strain mrt4, hits give low values 1 | S. cerevisiae deletion strains, locus YKL068W, hits give low values 0.986 | S. cerevisiae deletion strains, locus YKL085W, strain MDH1 (second series), hits give low values 0.989 | S. cerevisiae deletion strains, locus YKL085W, strain MDH1, hits give low values 0.989 | S. cerevisiae deletion strains, locus YKL160W, strain elf1, hits give low values 1.02 | S. cerevisiae deletion strains, locus YKL190W, strain CNB1, hits give low values 1 | S. cerevisiae deletion strains, locus YKR001C, strain vps1, hits give low values 0.995 | S. cerevisiae deletion strains, locus YKR026C, strain gcn3, hits give low values 0.979 | S. cerevisiae deletion strains, locus YKR091W, strain srl3, hits give low values 0.989 | S. cerevisiae deletion strains, locus YLL001W, strain dnm1, hits give low values 0.984 | S. cerevisiae deletion strains, locus YLL026W, hits give low values 0.984 | S. cerevisiae deletion strains, locus YLL041C, strain sdh2, hits give low values 0.996 | S. cerevisiae deletion strains, locus YLR027C, strain aat2, hits give low values 0.993 | S. cerevisiae deletion strains, locus YLR039C, strain RIC1, hits give low values 0.983 | S. cerevisiae deletion strains, locus YLR058C, strain SHM2, hits give low values 0.996 | S. cerevisiae deletion strains, locus YLR102C, strain apc9, hits give low values 1 | S. cerevisiae deletion strains, locus YLR113W, strain HOG1, hits give low values 1 | S. cerevisiae deletion strains, locus YLR221C, strain rsa3, hits give low values 0.956 | S. cerevisiae deletion strains, locus YLR258W, strain gsy2, hits give low values 0.982 | S. cerevisiae deletion strains, locus YLR262C, strain YPT6 (second series), hits give low values 0.967 | S. cerevisiae deletion strains, locus YLR262C, strain YPT6, hits give low values 0.936 | S. cerevisiae deletion strains, locus YLR268W, strain sec22, hits give low values 0.994 | S. cerevisiae deletion strains, locus YLR320W, strain mms22, hits give low values 0.982 | S. cerevisiae deletion strains, locus YLR330W, strain CHS5, hits give low values 0.994 | S. cerevisiae deletion strains, locus YLR342W, strain FKS1 (second series), hits give low values 0.979 | S. cerevisiae deletion strains, locus YLR342W, strain FKS1, hits give low values 0.972 | S. cerevisiae deletion strains, locus YLR357W, strain rsc2, hits give low values 1.01 | S. cerevisiae deletion strains, locus YLR370C, strain arc18, hits give low values 0.943 | S. cerevisiae deletion strains, locus YLR371W, strain rom2, hits give low values 0.987 | S. cerevisiae deletion strains, locus YLR384C, strain iki3, hits give low values 0.993 | S. cerevisiae deletion strains, locus YLR418C, strain cdc73, hits give low values 0.987 | S. cerevisiae deletion strains, locus YML016C, strain PPZ1, hits give low values 0.991 | S. cerevisiae deletion strains, locus YML032C, strain rad52, hits give low values 0.986 | S. cerevisiae deletion strains, locus YML120C, strain ndi1, hits give low values 0.951 | S. cerevisiae deletion strains, locus YML124C, strain tub3, hits give low values 0.99 | S. cerevisiae deletion strains, locus YMR058W, strain fet3, hits give low values 0.999 | S. cerevisiae deletion strains, locus YMR078C, strain ctf18, hits give low values 0.987 | S. cerevisiae deletion strains, locus YMR125W, strain sto1, hits give low values 0.988 | S. cerevisiae deletion strains, locus YMR129W, hits give low values 0.983 | S. cerevisiae deletion strains, locus YMR205C, strain PFK2, hits give low values 1.01 | S. cerevisiae deletion strains, locus YMR223W, strain ubp8, hits give low values 0.988 | S. cerevisiae deletion strains, locus YMR231W, strain pep5, hits give low values 0.991 | S. cerevisiae deletion strains, locus YMR263W, strain SAP30, hits give low values 1.01 | S. cerevisiae deletion strains, locus YMR307W, strain GAS1, hits give low values 0.847 | S. cerevisiae deletion strains, locus YNL067W, strain RPL9B, hits give low values 1.04 | S. cerevisiae deletion strains, locus YNL071W, strain lat1, hits give low values 0.992 | S. cerevisiae deletion strains, locus YNL128W, strain TEP1, hits give low values 1 | S. cerevisiae deletion strains, locus YNL153C, strain GIM3, hits give low values 1.04 | S. cerevisiae deletion strains, locus YNL183C, strain NPR1, hits give low values 0.958 | S. cerevisiae deletion strains, locus YNL209W, strain ssb2, hits give low values 0.984 | S. cerevisiae deletion strains, locus YNL233W, strain BNI4, hits give low values 1.06 | S. cerevisiae deletion strains, locus YNL248C, strain rpa49, hits give low values 1.05 | S. cerevisiae deletion strains, locus YNL250W, strain rad50, hits give low values 1 | S. cerevisiae deletion strains, locus YNL271C, strain bni1, hits give low values 0.99 | S. cerevisiae deletion strains, locus YNL298W, strain CLA4, hits give low values 0.995 | S. cerevisiae deletion strains, locus YNL307C, strain MCK1, hits give low values 1 | S. cerevisiae deletion strains, locus YNL322C, strain KRE1 (second series), hits give low values 0.991 | S. cerevisiae deletion strains, locus YNL322C, strain KRE1, hits give low values 1 | S. cerevisiae deletion strains, locus YNR049C, strain mso1, hits give low values 0.98 | S. cerevisiae deletion strains, locus YNR052C, strain pop2, hits give low values 0.999 | S. cerevisiae deletion strains, locus YOL006C, strain TOP1, hits give low values 1.11 | S. cerevisiae deletion strains, locus YOL012C, strain htz1 0.916 | S. cerevisiae deletion strains, locus YOL147C, strain pex11, hits give low values 0.993 | S. cerevisiae deletion strains, locus YOR001W, strain rrp6, hits give low values 0.967 | S. cerevisiae deletion strains, locus YOR061W, strain CKA2, hits give low values 0.968 | S. cerevisiae deletion strains, locus YOR069W, strain VPS5, hits give low values 0.993 | S. cerevisiae deletion strains, locus YOR070C, strain gyp1, hits give low values 0.977 | S. cerevisiae deletion strains, locus YOR080W, strain dia2, hits give low values 0.982 | S. cerevisiae deletion strains, locus YOR083W, strain WHI5, hits give low values 1.02 | S. cerevisiae deletion strains, locus YOR106W, strain vam3, hits give low values 1 | S. cerevisiae deletion strains, locus YOR136W, strain idh2, hits give low values 1 | S. cerevisiae deletion strains, locus YOR144C, strain elg1, hits give low values 0.988 | S. cerevisiae deletion strains, locus YOR184W, strain ser1, hits give low values 0.991 | S. cerevisiae deletion strains, locus YOR231W, strain MKK1, hits give low values 1.01 | S. cerevisiae deletion strains, locus YOR265W, strain rbl2, hits give low values 0.978 | S. cerevisiae deletion strains, locus YOR270C, strain vph1, hits give low values 0.952 | S. cerevisiae deletion strains, locus YOR290C, strain snf2, hits give low values 1.03 | S. cerevisiae deletion strains, locus YOR316C, strain cot1, hits give low values 0.992 | S. cerevisiae deletion strains, locus YPL051W, strain arl3, hits give low values 1.02 | S. cerevisiae deletion strains, locus YPL055C, strain LGE1, hits give low values 0.985 | S. cerevisiae deletion strains, locus YPL078C, strain atp4, hits give low values 1.03 | S. cerevisiae deletion strains, locus YPL106C, strain sse1, hits give low values 0.964 | S. cerevisiae deletion strains, locus YPL240C, strain hsp82, hits give low values 0.988 | S. cerevisiae deletion strains, locus YPL241C, strain CIN2, hits give low values 0.992 | S. cerevisiae deletion strains, locus YPL256C, strain CLN2, hits give low values 0.985 | S. cerevisiae deletion strains, locus YPR119W, strain clb2, hits give low values 0.99 | S. cerevisiae deletion strains, locus YPR141C, strain kar3, hits give low values 0.978 | S. cerevisiae deletion strains, locus YPR163C, strain tif3, hits give low values 0.98 | S. cerevisiae deletion strains, locus YPR167C, strain met16, hits give low values 0.99 | S. cerevisiae deletion strains, strain wtn01, hits give low values 0.998 | S. cerevisiae strains, strain wild type, hits give low values 0.988
